This is a sample that favours compounds with a hit; in the whole collection about 3.5% have one here.
GPR151 activ – activators of human GPR151. PathHunter beta-arrestin GPR151 cells, luminescence. activation, % at 11.2 µM. 650,000 tested, 1% active. AID 1508602; in the data active = activation above about 4.9%
FBW7 activator – activators of human E3 ligase FBW7; normalized activity (activation), % at 26.1 µM; AlphaScreen FBW7–phospho-cyclin E peptide binding, activator screen; 650,000 tested, 0.13% active; in the data active = normalized activity above about 1.9%;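 also: purified mutant Fbw7 with reduced substrate affinity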
MITF inh – human MITF inhibition, primary screen; inhibition, % at 2.6 µM; 650,000 tested, 0.91% active; AID 1259374; AlphaScreen MITF homodimerization, bead proximity signal; in the data active = inhibition above about 50%
TEAD-YAP inh – TEAD-YAP interaction inhibition. HEK-TIYL cells, TEAD-Gal4/YAP UAS-luciferase luminescence. inhibition, % at 9.12 µM. 640,000 tested, 1.4% active. AID 1259422; in the data active = inhibition above about 32%
GPR151 conf act – human GPR151 activation, confirmation screen. shares compounds with GPR151 activ. activation, % at 11.2 µM. 6,700 tested, under 10 active. GPR151 PathHunter beta-arrestin cells, luminescence, 90 min; % of EA-reagent control over plate median;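 active = mean percent activation across replicates above the confirmation screen cutoff of 4.91%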
GPR119 ag – GPR119 activation, counter-screen for GPR151 activators; GPR119 PathHunter beta-arrestin cells, luminescence, 90 min; 0 = compound-well median, 100 = enzyme-acceptor control; shares compounds with GPR151 activ; 6,700 tested, 0.3% active; activation, % at 11.2 µM; AID 1508611;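 active = mean percent activation in the counterscreen above 29.09%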;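 also: counterscreen on off-target GPR119 to flag nonselective hits from the GPR151 activator screen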
Target sequence (Q8TDV5 whole entry, looked up): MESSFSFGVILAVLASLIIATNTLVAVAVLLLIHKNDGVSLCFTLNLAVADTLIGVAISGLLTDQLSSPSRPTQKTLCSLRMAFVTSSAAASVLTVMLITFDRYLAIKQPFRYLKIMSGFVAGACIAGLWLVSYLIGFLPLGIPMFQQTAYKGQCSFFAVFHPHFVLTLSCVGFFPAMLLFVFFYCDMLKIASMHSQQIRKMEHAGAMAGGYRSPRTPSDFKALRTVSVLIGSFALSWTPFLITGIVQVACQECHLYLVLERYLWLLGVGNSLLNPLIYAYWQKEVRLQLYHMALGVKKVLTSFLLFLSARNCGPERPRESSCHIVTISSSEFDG
Numbers stand for hits; - = inactive; . = not tested or not shown; ! = not confirmed by another sample.

SMILES | GPR151 activ | FBW7 activator | MITF inh | TEAD-YAP inh | GPR151 conf act | GPR119 ag
COc1cccc(NC(=S)NCc2cccnc2)c1 | 6.1! | - | - | - | - | -
O=C(CSc1nnc(-c2ccc(F)cc2)o1)NC1CCCCCC1 | - | - | - | - | . | .
O=C(COc1ccccc1F)N1CCCCC1 | - | - | - | - | . | .
Cc1cc(Nc2cc(F)ccc2C)n2nc(C)nc2n1 | 7.1 | - | - | - | - | -
COC(=O)C(CCSC)NC(=O)c1ccccc1F (centres undefined) | 6.9 | - | - | - | - | -
Cc1cc(C)cc(NCC(O)Cn2nnnc2-c2ccccc2)c1 (centres undefined) | - | - | - | - | . | .
COc1ccccc1NC1=C(Cl)C(=O)N(c2ccc(C)cc2)C1=O | - | - | - | - | . | .
Cc1ccc2cc(CN(CCCO)Cc3nnnn3C3CCCCC3)c(=O)[nH]c2c1 | - | - | - | - | . | .
CCOc1ccc(N2CC(C(=O)OC)CC2=O)cc1 (centres undefined) | 6.4 | - | - | - | - | -
O=S(=O)(Nc1ccccc1)c1ccc(NS(=O)(=O)c2c(F)cccc2F)cc1 | 5.2 | - | - | - | - | -
Clc1cccc(-c2cnn3ccc(NCc4ccncc4)nc23)c1 | - | - | - | - | . | .
CCSc1ccccc1C(=O)Nc1cccnc1 | - | - | - | - | . | .
COc1ccc(N=Cc2c[nH]c3ccccc23)c(OC)c1 | - | - | - | - | . | .
Cc1ccc(C(=O)N2CCN3C(=O)[C@H](C)N(C)C(=O)[C@H]3C2)cc1 | - | - | - | - | . | .
COc1ccc(OC)c(S(=O)(=O)c2cc(OC)ccc2OC)c1 | - | - | - | - | . | .
c1ccc(CNc2nc(Nc3ccccn3)nc3c2ncn3-c2ccsc2)cc1 | - | - | - | - | . | .
COC(=O)c1ccc(SCC(=O)NCc2ccccc2)c([N+](=O)[O-])c1 | 7.4 | - | - | - | - | -
COc1cccc(C(=O)Nc2c3c(nn2-c2ccc(Oc4ccccc4)cc2)CSC3)c1 | - | - | - | - | . | .
Cc1ccc(/C=C2\C(=O)NC(=S)N(c3cccc(Cl)c3)C2=O)o1 | - | - | - | - | . | .
COc1ccc(CNC(=O)CSc2nc(N)c3c(C)c(C)sc3n2)cc1 | - | - | - | - | . | .
CCCNC(CC(=O)Nc1ccc(OC)cc1)C(=O)O (centres undefined) | - | - | - | - | . | .
O=C(NCc1ccncc1)c1ccc2cncc(-c3cc4ccccc4o3)c2n1 | - | - | - | - | . | .
O=C(Nc1ccc(N2CCCCC2)cc1)c1cc([N+](=O)[O-])ccc1N1CCOCC1 | - | - | - | - | . | .
O=C(Cn1cc(NC(=O)CSc2ccccc2)cn1)NCCN1CCCc2ccccc21 | - | - | - | - | . | .
O=C(CSc1nccn1Cc1ccc(F)cc1)Nc1nccs1 | 7.0 | - | - | - | - | -
SMILES | GPR151 activ | FBW7 activator | MITF inh | TEAD-YAP inh | GPR151 conf act | GPR119 ag
COc1ccc(-c2cc(C(=O)NCC(C)C)no2)cc1OC | - | - | - | - | . | .
Cc1cc2c(cc3c(=O)n(CC(=O)NCCCN4CCCC(C)C4)nc(C)n32)s1 (centres undefined) | 7.7 | - | - | - | - | -
CCOC(=O)c1cnc2c(ccc3ccccc32)c1NCc1ccco1 | 5.8 | - | - | - | - | -
Cc1cc(C)c(CN2CCc3nnc(CCNC(=O)COc4ccccc4)n3CC2)cc1C | - | - | - | - | . | .
Cc1ccc(NC(=O)C(=O)N/N=C/c2ccc([N+](=O)[O-])cc2)cc1C | 14.8 | - | - | - | - | -
CC(C)(C)Cc1nnc(NC(=O)c2ccccc2[N+](=O)[O-])s1 | 13 | - | - | - | - | -
O=C(O)[C@H]1/C(=C/CO)O[C@@H]2CC(=O)N21 | 4.9! | - | - | - | - | -
COc1ccc(N=Cc2c(O)[nH]c(=S)[nH]c2=O)cc1OC | 7.2 | - | - | - | - | -
CCc1ccccc1NS(=O)(=O)c1ccc2oc(=O)ccc2c1 | 13 | - | - | - | - | -
COc1cc(/C=N/n2cnnc2)cc(Cl)c1O | - | - | - | - | . | .
CCOc1cc(C=C(C(=O)OC)C(=O)OC)ccc1OCc1ccc([N+](=O)[O-])cc1 | 5.2 | - | - | - | - | -
CC(=O)Nc1ccc(S(=O)(=O)c2ccc(NC(C)=O)c([N+](=O)[O-])c2)cc1[N+](=O)[O-] | 7.5 | - | - | - | - | -
CC(=O)Nc1ccc(C(=O)NCCNC(=O)Cc2ccc(F)cc2)cc1 | 5.5 | - | - | - | - | -
